# Inconclusive results are not listed. Activity calls are given as the source filed them. The call rests on the fitted dose curve; in most records, active means well fitted inhibition curve with a large enough effect; inconclusive means small, poorly fitted or top-dose-only effect; inactive means flat fitted curve, though single readings scatter.
# Tested on: CRL-7250
# Assay: Cytotoxic Profiling of Annotated Libraries Using Quantitative High-Throughput Screening (AID 1296008); further: nearly all actives have a fitted effect of over 60% in size
# Details: Five cell lines viability, CellTiter-Glo ATP luminescence, 48-72 h; max response: hits give low values
# How it was run: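 Cytotoxicity was measured as CellTiter-Glo ATP luminescence, read after 10 min at room temperature. Compound treatment of the cells lasted 48 or 72 hr at 37 degrees Celsius in a qHTS format.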
# On the % scale 0 is the no-effect control and ±100 the full control effect.
SMILES,outcome,max response
NCCOCCOCCNC(=O)Cc1ccc(Nc2nc(NCc3ccc(F)cc3)nc(NCC3CCCCC3)n2)cc1,inactive,–
CC(=O)C1CCC2(C)C3=C(CCC12C)C1(C)CCC(=O)C(C)(C)C1CC3 (stereo not given),–,-8.18% (inactive)
COc1cc(/C=C/C(=O)O[C@H]2[C@H](OC(=O)/C=C/c3cc(OC)c(O)c(OC)c3)O[C@H](CO[C@@H]3O[C@H](CO)[C@@H](O)[C@H](O)[C@H]3O)[C@@H](O)[C@@H]2O)ccc1O,inactive,–
C[C@H]1C[C@H]2[C@@H]3CCC4=CC(=O)C=C[C@]4(C)[C@@]3(F)[C@@H](O)C[C@]2(C)[C@@]1(O)C(=O)COP(=O)(O)O,–,2.73% (inactive)
COc1ccc([C@H]2Cc3cccc(O)c3C(=O)O2)cc1,–,-7.43% (inactive)
CC1CCCC2OC2C(=O)c2c(O)cc(O)cc2CC(=O)O1 (stereo not given),–,-0.57% (inactive)
C[C@@H]1O[C@@H](O[C@H]2[C@H](O[C@H]3CC[C@@]4(C)C(CC[C@]5(C)C4CC=C4[C@@H]6CC(C)(C)CC[C@]6(C(=O)O)CC[C@]45C)[C@]3(C)CO)OC[C@H](O)[C@@H]2O)[C@H](O)[C@H](O[C@@H]2OC[C@@H](O)[C@H](O)[C@H]2O)[C@H]1O (stereo not given in full),–,0.8% (inactive)
O=C(O)c1ccc(CCCc2ccc(OCCc3ccc(F)cc3)cc2)o1,–,-2.7% (inactive)
CC(=O)N1c2ccccc2C2(O)CC3C(=O)NC(CC(C)C)C(=O)N3C12 (stereo not given),–,1.79% (inactive)
CC(=O)O[C@@H]1[C@H](O[C@@H]2OC[C@](O)(CO)[C@H]2O)[C@@H](O[C@@H]2O[C@@H](C)[C@H](O)[C@@H](O)[C@H]2O)[C@H](OC(=O)[C@]23CCC(C)(C)C[C@H]2C2=CCC4[C@@]5(C)C[C@H](O)[C@H](O[C@@H]6O[C@H](C(=O)O)[C@@H](O)[C@H](O)[C@H]6O)[C@@](C)(C(=O)O)C5CC[C@@]4(C)[C@]2(C)CC3)O[C@@H]1C (stereo not given in full),–,-0.437% (inactive)
COCCN(C)Cc1ccc2nc3sc(C(=O)N(C)C4CCCCC4)cn3c2c1,inactive,–
CCC(C)/C=C(C)/C=C/C1=CC2=C(Cl)C(=O)C(C)(OC(C)=O)C(=O)C2=CN1CCCC(=O)O (stereo not given),inactive,–
CC(C)CC(=O)OC[C@H]1O[C@@](COC(=O)CC(C)C)(O[C@H]2O[C@H](CO)[C@@H](O)[C@H](O)[C@H]2OC(=O)CC(C)C)[C@@H](OC(=O)CC(C)C)[C@@H]1O,inactive,–
CC(C)(O)/C=C1/C(=O)C(C)(C)C(=O)C(C)(C)C1(O)O[C@@H]1O[C@H](COC(=O)c2cc(O)c(O)c(O)c2)[C@@H](O)[C@H](O)[C@H]1O (stereo not given in full),–,-11.2% (inactive)
CC1(C)C[C@H]2C3=CCC4[C@@]5(C)CC[C@H](O[C@H]6O[C@H](C(=O)O)[C@@H](O)[C@H](O)[C@H]6O[C@H]6O[C@H](CO)[C@@H](O)[C@H](O)[C@H]6O[C@@H]6O[C@H](CO)[C@@H](O)[C@H](O)[C@H]6O)[C@](C)(CO)C5CC[C@@]4(C)[C@]3(C)CC[C@@]2(C)[C@H](O[C@@H]2OC[C@H](O)[C@H](OC3O[C@H](CO)[C@@H](O)[C@H](O)[C@H]3O)[C@H]2O)[C@@H]1O (stereo not given in full),–,3.94% (inactive)
